For 35 molecules, Potency and outcome results are on record in PubChem BioAssay (NCATS).

Records with an inconclusive call do not appear. Entries that show only a call come without a potency. Activity calls are given as the source filed them. The call rests on the fitted dose curve; in most records, active means well fitted curve in the direction sought with a large enough effect; inconclusive means small, poorly fitted or top-dose-only effect, or another doubt; inactive means no such curve, though single readings can be large; an effect the other way counts as inactive or inconclusive.

The nature of one assay: qHTS of pediatric cancer cell lines to identify multiple opportunities for drug repurposing: Primary screen for RD cells (AID 1347104). Further: nearly all actives have a fitted effect of over 55% in size. Further: potency means the concentration at half of the fitted maximal effect. The following applies: RD rhabdomyosarcoma viability, CellTiter-Glo luminescence, 48 h; series mostly up to 46 µM. In short, it runs like this:
(§1)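 500-1,000 cells/well; 5 h pre-incubation 37 °C/5% CO2; compound pinned; 48 h; CellTiter-Glo, 15 min RT; luminescence. MIPE 11-pt from 0.78 nM, NPC 8-pt from 0.59 nM final. Bortezomib 2.3 µM final as positive control.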
Regarding `NC(=O)c1ncn([C@@H]2O[C@H](CO)[C@@H](O)[C@H]2O)n1`, the Potency result was “inactive”.

Consider `COc1ccc2cc1Oc1ccc(cc1)C[C@H]1c3c(cc4c(c3Oc3cc5c(cc3OC)CCN(C)[C@@H]5C2)OCO4)CCN1C`, for which the Potency was 23.7 µM (active).

For the molecule `CCN(CC)CCCC(C)Nc1c2ccc(Cl)cc2nc2ccc(OC)cc12` (configuration not stated), the Potency was 23.7 µM (active).

Regarding `CCN(CC)CCOC(=O)C1(C2CCCCC2)CCCCC1`, the Potency result was “inactive”.

Take `CN1CCCCC1CCN1c2ccccc2Sc2ccc(S(C)=O)cc21` (configuration not stated): the Potency entry was “inactive”.

Regarding `O=C(O)[C@H](O)c1ccccc1`, the Potency entry is “inactive”.

For `O=C(O)COc1nn(Cc2ccccc2)c2ccccc12`, the Potency result is “inactive”.

Take `C[C@]12CC[C@@H]3c4ccc(O)cc4CC[C@H]3[C@@H]1CCC2=O`: the Potency result was “inactive”.

Turning to `Nc1ncnc2c1ncn2[C@@H]1O[C@H](CO)[C@@H](O)[C@H]1O`, the Potency result was “inactive”.

Consider `CCCCOC(=O)c1ccc(O)cc1`, for which the Potency result is “inactive”.

As for `CNCCCC1c2ccccc2C=Cc2ccccc21`, the Potency was 26.6 µM (active).

Take `CC(C)c1c(C(=O)Nc2ccccc2)c(-c2ccccc2)c(-c2ccc(F)cc2)n1CC[C@@H](O)C[C@@H](O)CC(=O)O`: the Potency result was “inactive”.

Turning to `CC(O)COc1ccccc1` (configuration not stated), the Potency result is “inactive”.

On to `CC1=C(C/C=C(\C)CCC[C@H](C)CCC[C@H](C)CCCC(C)C)C(=O)c2ccccc2C1=O`, for which the Potency entry is “inactive”.

On to `CCCCN1CCCC[C@H]1C(=O)Nc1c(C)cccc1C`, for which the Potency entry is “inactive”.

Turning to `CC(C(O)c1ccc(O)cc1)N1CCC(Cc2ccccc2)CC1` (configuration not stated), the Potency entry is “inactive”.

For `CNCC(O)c1ccc(O)c(O)c1` (configuration not stated), the Potency result was “inactive”.

Consider `CCCCOc1cc(C(=O)OCCN(CC)CC)ccc1N`, for which the Potency result was “inactive”.

For `CN(C)CCN(Cc1ccccc1)c1ccccn1`, the Potency result is “inactive”.

Consider `CCN(CC)CCNC(=O)c1c(C)[nH]c(/C=C2\C(=O)Nc3ccc(F)cc32)c1C`, for which the Potency was 15 µM (active).

`c1ccc2c(CC3=NCCN3)cccc2c1`: the Potency entry is “inactive”.

For `O=C(CCCN1CCN(c2ccccn2)CC1)c1ccc(F)cc1`, the Potency result is “inactive”.

As to `CCN(CC)CCSC(=O)C(c1ccccc1)c1ccccc1`, the Potency entry is “inactive”.

`Cc1c(O)cccc1C(=O)N[C@@H](CSc1ccccc1)[C@H](O)CN1C[C@H]2CCCC[C@H]2C[C@H]1C(=O)NC(C)(C)C`: the Potency is 23.7 µM (active).

The next assay can be described thus: qHTS of pediatric cancer cell lines to identify multiple opportunities for drug repurposing: Primary screen for MG 63 (6-TG R) cells (AID 1347105). Further: nearly all actives have a fitted effect of over 50% in size. Further: potency means the concentration at half of the fitted maximal effect. The following applies: MG 63 (6-TG R) viability, CellTiter-Glo, 48 h; series mostly up to 46 µM. In short, it runs like this: as §1
As for `CNCCC(Oc1ccc(C(F)(F)F)cc1)c1ccccc1` (configuration not stated), the Potency was 16.8 µM (active).

For `COC(=O)C1=C(C)NC(C)=C(C(=O)OC)C1c1ccccc1[N+](=O)[O-]`, the Potency entry was “inactive”.

As to `CN(C)CCCN1c2ccccc2CCc2ccccc21`, the Potency result was “inactive”.

As for `CCN(CC)CCOC(=O)C1(C2CCCCC2)CCCCC1`, the Potency result was “inactive”.

With `OCc1cc(C(O)CNCCCCCCOCCCCc2ccccc2)ccc1O` (configuration not stated), the Potency entry was “inactive”.

Turning to `CN(C)CCC=C1c2ccccc2CCc2ccccc21`, the Potency result was “inactive”.

For `C[C@]12CC[C@@H]3c4ccc(O)cc4CC[C@H]3[C@@H]1CCC2=O`, the Potency result is “inactive”.

On to `Nc1ncnc2c1ncn2[C@@H]1O[C@H](CO)[C@@H](O)[C@H]1O`, for which the Potency entry was “inactive”.

Regarding `CCCCOC(=O)c1ccc(O)cc1`, the Potency entry was “inactive”.

Turning to `CC(CN1c2ccccc2Sc2ccccc21)N(C)C` (configuration not stated), the Potency entry is “inactive”.

On to `CC(O)COc1ccccc1` (configuration not stated), for which the Potency result is “inactive”.

For the molecule `CC1=C(C/C=C(\C)CCC[C@H](C)CCC[C@H](C)CCCC(C)C)C(=O)c2ccccc2C1=O`, the Potency result was “inactive”.

`CCCCN(CCCC)CC(O)c1cc(Cl)cc2c1-c1ccc(Cl)cc1/C2=C/c1ccc(Cl)cc1` (configuration not stated): the Potency entry was “inactive”.

As for `CCCCOc1cc(C(=O)OCCN(CC)CC)ccc1N`, the Potency result was “inactive”.

Take `CN(C)CCN(Cc1ccccc1)c1ccccn1`: the Potency result was “inactive”.

For `CCN(CC)CCNC(=O)c1c(C)[nH]c(/C=C2\C(=O)Nc3ccc(F)cc32)c1C`, the Potency is 21.1 µM (active).

Consider `CC(CN(C)C)CN1c2ccccc2CCc2ccccc21` (configuration not stated), for which the Potency entry was “inactive”.

`O=C(CCCN1CCN(c2ccccn2)CC1)c1ccc(F)cc1`: the Potency entry is “inactive”.

In the case of `CCN(CC)CCSC(=O)C(c1ccccc1)c1ccccc1`, the Potency result is “inactive”.

Turning to `Cc1c(O)cccc1C(=O)N[C@@H](CSc1ccccc1)[C@H](O)CN1C[C@H]2CCCC[C@H]2C[C@H]1C(=O)NC(C)(C)C`, the Potency was 26.6 µM (active).

A short description of the next assay: qHTS of pediatric cancer cell lines to identify multiple opportunities for drug repurposing: Primary screen for control Hh wild type fibroblast cells (AID 1347106).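 Further: a drop in luminescence marks cytotoxicity and a rise apparent proliferation; nearly all actives have a fitted effect of over 55% in size.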 The following applies: Hh wild-type fibroblast viability, CellTiter-Glo luminescence, 48 h; series mostly up to 46 µM. In short, it runs like this: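 Cells (500-1,000/well) in growth media were settled 5 h at 37 degrees C, then given compounds for 48 h. Viability was read as CellTiter-Glo luminescence. Primary runs used MIPE at 11 points (0.78 nM-46 µM) and NPC at 8 points (0.59 nM-46 µM); follow-ups used 11 points.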
Consider `NC(=O)c1ncn([C@@H]2O[C@H](CO)[C@@H](O)[C@H]2O)n1`, for which the call was inactive.

In the case of `CNCCC(Oc1ccc(C(F)(F)F)cc1)c1ccccc1` (configuration not stated), the molecule was classed as inactive.

With `CCN(CC)CCCC(C)Nc1c2ccc(Cl)cc2nc2ccc(OC)cc12` (configuration not stated), the outcome was inactive.

As for `COC(=O)C1=C(C)NC(C)=C(C(=O)OC)C1c1ccccc1[N+](=O)[O-]`, the call was inactive.

With `OCc1cc(C(O)CNCCCCCCOCCCCc2ccccc2)ccc1O` (configuration not stated), the molecule was called inactive.

With `CN(C)CCCN1c2ccccc2Sc2ccc(Cl)cc21`, the molecule was classed as inactive.

In the case of `CN1CCCCC1CCN1c2ccccc2Sc2ccc(S(C)=O)cc21` (configuration not stated), the result was inactive.

On to `CN(C)CCC=C1c2ccccc2CCc2ccccc21`, for which the call was inactive.

With `O=C(O)[C@H](O)c1ccccc1`, the molecule was called inactive.

As to `O=C(O)COc1nn(Cc2ccccc2)c2ccccc12`, the molecule was classed as inactive.

Consider `C[C@]12CC[C@@H]3c4ccc(O)cc4CC[C@H]3[C@@H]1CCC2=O`, for which the call was inactive.

As for `Nc1ncnc2c1ncn2[C@@H]1O[C@H](CO)[C@@H](O)[C@H]1O`, the outcome was inactive.

As to `CCCCOC(=O)c1ccc(O)cc1`, the call was inactive.

As to `CC(CN1c2ccccc2Sc2ccccc21)N(C)C` (configuration not stated), the call was inactive.

For `CSc1ccc2c(c1)C(N1CCN(C)CC1)Cc1ccccc1S2` (configuration not stated), the call was inactive.

For the molecule `CC1=C(C/C=C(\C)CCC[C@H](C)CCC[C@H](C)CCCC(C)C)C(=O)c2ccccc2C1=O`, the molecule was called inactive.

For the molecule `CCCCN1CCCC[C@H]1C(=O)Nc1c(C)cccc1C`, the call was inactive.

As to `CC(C(O)c1ccc(O)cc1)N1CCC(Cc2ccccc2)CC1` (configuration not stated), the result was inactive.

For `CCCCN(CCCC)CC(O)c1cc(Cl)cc2c1-c1ccc(Cl)cc1/C2=C/c1ccc(Cl)cc1` (configuration not stated), the outcome was inactive.

Regarding `CNCC(O)c1ccc(O)c(O)c1` (configuration not stated), the outcome was inactive.

Regarding `CCCCOc1cc(C(=O)OCCN(CC)CC)ccc1N`, the result was inactive.

With `CN(C)CCN(Cc1ccccc1)c1ccccn1`, the call was inactive.

Regarding `c1ccc2c(CC3=NCCN3)cccc2c1`, the result was inactive.

Regarding `CC(CN(C)C)CN1c2ccccc2CCc2ccccc21` (configuration not stated), the molecule was called inactive.

With `CC(=O)c1ccc2c(c1)N(CCCN(C)C)c1ccccc1S2`, the call was inactive.

Consider `O=C(CCCN1CCN(c2ccccn2)CC1)c1ccc(F)cc1`, for which the outcome was inactive.

For `CCN(CC)CCSC(=O)C(c1ccccc1)c1ccccc1`, the call was inactive.

Take `Cc1c(O)cccc1C(=O)N[C@@H](CSc1ccccc1)[C@H](O)CN1C[C@H]2CCCC[C@H]2C[C@H]1C(=O)NC(C)(C)C`: the outcome was inactive.
